PubChem BioAssay AID1347416 (National Center for Advancing Translational Sciences (NCATS), 2020)
The campaign covered roughly 4,100 compounds. About 1,600 (39%) were called active. Another 25% or so got no clear call; they are omitted. Some of the results follow. Values without a mark were called inactive. Calls follow the shape of the dose curve; as a rule, active = well fitted inhibition curve with a large enough effect; inconclusive = small, poorly fitted or top-dose-only effect; inactive = no such curve, though single readings can be large or run the other way.
% is scaled to controls: 0 for no effect and ±100 for the full control effect; potency is read from the fitted curve at half-maximal effect.

Experiment: qHTS Validation assay for Inhibitors of Plasmodium falciparum Dd2 growth in vitro; also: nearly all actives have a fitted effect of over 70% in size
Conditions: P. falciparum Dd2 in RBCs, SYBR Green growth, 72 h; series mostly up to 28.7 µM; activity change, negative = inhibition: at the top concentration
Excerpt: Malaria, a parasitic disease spread to humans through the bite of a Plasmodium infected Anopheles mosquito, continues to be a global health burden affecting millions of people, with an estimated 228 million cases and 405,000 deaths in 2018. Concerns about safety and limitations of current antimalarial treatments strongly emphasize the need to develop new therapeutic options. The scarce number of chemotypes and validated drug targets with efficacy against the liver stage, have hindered development of new antimalarials. To address this, a chemoprophylactic drug discovery effort was conducted through a combined phenotypic high-throughput asexual blood stage and liver stage screen, providing a robust foundation to identify liver-stage active lead chemotypes. Compounds were initially screened against Plasmodium falciparum Dd2 strain parasites using a in vitro SYBRGreen-1 based 72 hr proliferation assay to identify novel chemotypes to advance to liver stage assays. NIH/NCATS Early Translation Branch Assay Submitter (PI): Anton Simeonov Ph.D.
[…] Assay Protocol: PROTOCOL TABLE (as described by Inglese et al., 2007) SEQUENCE No. (e.g., 1, 2, 3, etc.); PARAMETER (e.g., Cells, Incubation, Reagent, etc.); VALUE; DESCRIPTION SEQUENCE, Parameter, Description 1; Reagent; 3 uL complete malaria growth medium, 1536 TC treated Black clear bottom plate 2; Controls; 23 nL positive control artesunate (300 nM final) to column 1; Neutral control DMSO to columns 2-4 3; Compound; 23 nL of compounds in dose response concentration (29 uM to 0.5 nM final) 4; Reagent; 5 uL malaria infected red blood cells (2.5% hematocrit final, 0.3% parasitemia 5; Time; 72 hours at 37C (5% O2, 5% CO2, 90% N2; 95% Rh) 6; Reagent; 2 uL lysis buffer/SYBRGreen-1, 25 sec shake immediately following dispense 7; Time; ~16 hours at 37C (5% O2, 5% CO2, 90% N2; 95% Rh) 8; Detector; EnVision (PerkinElmer) bottom read at 485/14nm excitation and 535/25 nm emission NOTES (numbers refer to sequence above): 1; Complete Malaria Growth Media: 1X RPMI-1640 w/L-glutamine, 5.5g/L Albumax II, 367 uM Hypoxanthine, 25 mM HEPES, 0.25% Sodium Bicarbonate, 35 uM Gentamicin sulfate 2; Controls were added using the Kalypsis Pintool (Wako USA) equipped with 1536 pinhead 3; Compounds were added in a 7-point, titration with a high final concentration of 29 uM by Pintool from seven inter-plate titrations of library plates and two DMSO control plates at the beginning and end (see Yasgar et al., 2008). 4; Red blood cells infected with Plasmodium falciparum Dd2 parasites were used. 6; Lysis buffer: 20 mM Tris-HCl, 10 mM EDTA, 0.16% Saponin, 1.6% Triton-X, 10X SYBR Green. REFERENCE: Inglese J, Shamu CE, Guy RK. 2007. Reporting data from high-throughput screening of small-molecule libraries. Nat Chem Biol. doi:10.1038/nchembio0807-438 Yasgar A, Shinn P, Jadhav A, Auld D, Michael S, Zheng W, Austin CP, Inglese J, Simeonov A. 2008. Compound Management for Quantitative High-Throughput Screening. J Lab Autom 13:79-89. doi:10.1016/j.jala.2007.12.004
In the case of NC(=O)C1CCN(CC(=O)Nc2cccc(C(=O)Nc3cccc(C(F)(F)F)c3)c2)CC1, the Potency is reported as 6.68 µM (active).
For CCOc1ccc(C(=O)Nc2cccc(NC(=O)c3ccc(C(C)(C)C)cc3)c2)cc1Br, the “activity change, negative = inhibition” value was 1.12%.
With Cc1ccc(CSC2=Nc3ccccc3C3=NC(CC(=O)NCc4ccco4)C(=O)N23)cc1 (stereo not given) the Potency was 6.68 µM (active).
With CCCN(CCC)CC(O)Cn1cc(/C=C/C(=O)c2ccc(C)cc2)c2ccccc21 (stereo not given) the Potency was 4.73 µM (active).
For COc1ccc(-c2cc3c(=O)n(CCNC(=O)c4ccc(OC)nc4)ccn3n2)cc1, the “activity change, negative = inhibition” value was -14.6%.
For O=C(Nc1ccc2c(c1)C(=O)N1CCC[C@H]1C(=O)N2)c1cc(-c2ccccc2)n[nH]1, the “activity change, negative = inhibition” value was -18.8%.
With O=S(=O)(c1ccc2ccccc2c1)N1CCN(C(=S)Nc2ccc(F)c(Cl)c2)CC1 the Potency was 1.06 µM (active).
With CCC(C)c1ccc(O)c(NC(=O)c2cncc(Br)c2)c1 (stereo not given) the Potency was 2.99 µM (active).
In the case of COc1ccc(OC)c(CNC(=O)C2CCN(c3ncnc4c3nc3n4CCCCC3)CC2)c1, the “activity change, negative = inhibition” value is reported as 0%.
In the case of CCC(O)(CC)C(=O)NN(C(=O)Nc1csc2c1CCCC2)c1ccccc1, the Potency is reported as 2.99 µM (active).
In the case of CCOc1ccc2nc(N3CCN(C(=O)C(C)C)CC3)sc2c1, the “activity change, negative = inhibition” value is reported as -11.4%.
For Cc1ccccc1OCCSc1nc2ccc(NC(=O)c3ccccc3)cc2s1, the Potency was 15 µM (active).
With Cc1ccc(C(=O)NCCn2c(C)cc3ccccc32)cc1C the “activity change, negative = inhibition” value was 0%.
In the case of Cc1cc(Nc2ccc(Br)c(C)c2)n2nc(C)nc2n1, the Potency is reported as 1.33 µM (active).
With O=C(Nc1cnc2ccccc2c1)c1cccc(-n2cnnn2)c1 the Potency was 2.66 µM (active).
In the case of CCC(=O)N(C1=C(NC(C)C)C(=O)c2ccccc2C1=O)C(C)C, the Potency is reported as 2.37 µM (active).
With Cc1cn2nc(C(=O)N3CCC(NC(=O)c4nccc5ccccc45)CC3)cc2c(=O)[nH]1 the “activity change, negative = inhibition” value was 33.3%.
For COc1cc(/C=C(\C#N)c2nc3ccccc3[nH]2)cc(Cl)c1OCc1ccccc1Cl, the Potency was 5.31 µM (active).
In the case of O=C(Nc1sc2c(c1C(=O)NCc1ccco1)CCCC2)c1cc(=O)c2ccccc2o1, the Potency is reported as 10.6 µM (active).
For Cn1nnnc1SCCCNCc1cccc(OCc2ccccc2)c1, the Potency was 9.44 µM (active).
For Cc1ccc(O)c(CN2CCCC(c3nc(CC(C)C)no3)C2)c1 (stereo not given), the Potency was 9.44 µM (active).
For COc1cc(C)ccc1OCCSc1nc2ccc(NC(=O)c3ccc(F)cc3)cc2s1, the Potency was 10.6 µM (active).
For O=C(CCc1ccccc1)N1CCc2c(nc(-c3ccc(F)cc3)[nH]c2=O)C1, the “activity change, negative = inhibition” value was 3.77%.
For Cc1cc(C)n(CC(=O)N[C@@H]2CN(Cc3cccnc3)C[C@H]2CN(C)C)n1, the “activity change, negative = inhibition” value was 8.7%.
In the case of Cc1ccccc1CNC(=O)CC1C(=O)NCCN1Cc1c(F)cccc1Cl (stereo not given), the “activity change, negative = inhibition” value is reported as 2.91%.
With CCOC(=O)c1c(CNc2ccncc2)n(C)c2cc(Br)c(O)cc12 the Potency was 2.66 µM (active).
With CC1(c2ccccc2)CC(c2ccccc2)=Nc2nonc2N1 (stereo not given) the Potency was 5.31 µM (active).
For COc1ccc(-c2cn(C)c(=O)n3cc(COc4ccc(Cl)cc4)nc23)cn1, the “activity change, negative = inhibition” value was 36.1% [at 43.1 µM].
With Nc1cc[n+](CC(=O)c2ccc3c(c2)OCCO3)cc1 the Potency was 13.3 µM (active).
In the case of O=C(NCc1cc(F)ccc1F)C1CCN(c2cn[nH]c(=O)c2)C1 (stereo not given), the “activity change, negative = inhibition” value is reported as 14%.
With COc1cc(/C=C(\C#N)c2nc3ccccc3[nH]2)ccc1OCc1ccc(F)cc1 the Potency was 5.31 µM (active).
With CCc1ccc(OCC(=O)N(Cc2ccc(C(C)C)cc2)C2CCS(=O)(=O)C2)cc1 (stereo not given) the “activity change, negative = inhibition” value was -21.5%.
In the case of Cc1ccc(S(=O)(=O)N2CCN(C(=S)NCc3ccc4c(c3)OCO4)CC2)cc1, the Potency is reported as 2.37 µM (active).
For CCOC(=O)c1c(NC(=O)c2ccccc2)sc2c(O)c(CN(CC)CC)ccc12, the Potency was 0.15 µM (active).
In the case of CCOc1ccc(CC(=O)N[C@@H]2CN(c3ncccn3)C[C@H]2CN(C)C)cc1, the “activity change, negative = inhibition” value is reported as -5.61%.
In the case of CCC(=O)N1CCc2cc(Br)cc(S(=O)(=O)N3CCCC(C(=O)NC(C)(C)C)C3)c21 (stereo not given), the Potency is reported as 3.35 µM (active).
With CCN(C(=O)CSc1nc(-c2ccc(C(C)C)cc2)no1)c1cccc(C)c1 the Potency was 1.06 µM (active).
With Cc1ccccc1C(=O)NC(CC(C)C)C(=O)OCC(=O)c1c(N)n(C)c(=O)n(C)c1=O (stereo not given) the Potency was 2.66 µM (active).
With COc1ccccc1N1CCN(C[C@@H]2C=C(C)[C@H](Cc3nnc(-c4cncn4C)o3)C[C@H]2C(C)C)CC1 the Potency was 10.6 µM (active).
With COc1ccc(OC)c(NC(=O)c2ccc3c(c2)N(S(=O)(=O)c2ccccc2)CC3)c1 the “activity change, negative = inhibition” value was -26.8%.
For CCCN1CCC2(CCN(C(=O)c3cccc(Cl)c3)CC2)Oc2ccccc21, the “activity change, negative = inhibition” value was -10.4%.
With CN1CCN(c2ccc(Nc3ccnc4cc(Cl)ccc34)cc2)CC1 the Potency was 0.188 µM (active).
With COc1ccc(OC)c(S(=O)(=O)NCCc2sc(C)nc2C)c1 the “activity change, negative = inhibition” value was -7.9%.
With Cc1ccoc1C(=O)Nc1ccc(CC(=O)O)cc1 the “activity change, negative = inhibition” value was 32.1%.
For COc1cc(O)c(C(CCN2CCCCC2)c2cc(OC)c(OC)c(OC)c2)c(OC)c1 (stereo not given), the Potency was 2.66 µM (active).
